Test results from PubChem BioAssay (NCI).
The panel holds about 83,000 compounds, 20% with a hit somewhere; the sample as a whole holds those more often.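 Cell lines were cultured in 96-well plates, exposed to a single compound concentration, and assessed for percent growth 48 hours later.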 Values without a mark were called inactive. Active and inactive are the calls of the source. Rule for the calls: active = growth percent below 10; inactive = the rest.

Legend:
Test in all cases: NCI-60 one-dose screen, 48 h (100 = growth as untreated, 0 = no growth, -100 = all killed)
Conditions in all cases: 10 µM unless noted
NCI-H23 lung = system: NCI-H23 lung
NCI-H226 lung = system: NCI-H226 lung
NCI-H322M lung = system: NCI-H322M lung
HOP-62 NSCLC = system: HOP-62 NSCLC
NCI-H460 lung = system: NCI-H460 lung
HOP-92 NSCLC = system: HOP-92 NSCLC
NCI-H522 lung = system: NCI-H522 lung
A549/ATCC NSCLC = system: A549/ATCC NSCLC
786-0 renal = system: 786-0 renal
COLO 205 colon = system: COLO 205 colon
DU-145 prostate = system: DU-145 prostate
K-562 leukemia = system: K-562 leukemia
MALME-3M melanoma = system: MALME-3M melanoma
RXF 393 renal = system: RXF 393 renal
SF-268 CNS = system: SF-268 CNS
SF-295 CNS = system: SF-295 CNS
SF-539 CNS = system: SF-539 CNS
UACC-257 melanoma = system: UACC-257 melanoma
M14 melanoma = system: M14 melanoma
MDA-MB-231 breast = system: MDA-MB-231 breast

| Structure (SMILES) | growth (NCI-H23 lung) | growth (NCI-H226 lung) | growth (NCI-H322M lung) | growth (HOP-62 NSCLC) | growth (NCI-H460 lung) | growth (HOP-92 NSCLC) | growth (NCI-H522 lung) | growth (A549/ATCC NSCLC) | growth (786-0 renal) | growth (COLO 205 colon) | growth (DU-145 prostate) | growth (K-562 leukemia) | growth (MALME-3M melanoma) | growth (RXF 393 renal) | growth (SF-268 CNS) | growth (SF-295 CNS) | growth (SF-539 CNS) | growth (UACC-257 melanoma) | growth (M14 melanoma) | growth (MDA-MB-231 breast) |
| --- | --- | --- | --- | --- | --- | --- | --- | --- | --- | --- | --- | --- | --- | --- | --- | --- | --- | --- | --- | --- |
| COc1ccc([C@H](C)Nc2nc(Cl)nc3ccccc23)cc1 | 23.2% | 58.9% | 86% | 43.6% | 60.8% | 46.1% | -0.556% (active) | 70.2% | 84.8% | 90.3% | 74.2% | 9.94% (active) | 66.5% | 78.3% | 76.6% | 20.2% | 68.3% | 48.2% | 78.8% |  |
| N#Cc1c(-c2ccccc2Cl)cc(-c2c[nH]c3ccccc23)[nH]c1=O | 69.9% | 64.3% | 72.9% | 67.2% | 65.9% | 44.9% | 70.8% | 77.5% | 68.8% | 114% | 66% | 20% | 57.2% | 48.7% | 80% | 75.8% | 52.2% | 82.3% | 64.1% |  |
| CC1=C(C(=O)OCc2ccccc2)C(c2c(O)cc(O)cc2O)n2c(nc3ccccc32)N1 (centres undefined) | 65.9% | 62.2% | 94.1% | 47.8% | 29.6% | 83.1% | 1.19% (active) | 56.7% | 49.4% | 63.5% | 82.3% | 17.4% | 52.7% | 25.5% | 52.7% | 25.4% | 16.8% | 47.9% | 41.7% |  |
| CC(=O)OC[C@@]1(C)C2CC[C@]3(C)C(CC=C4C5CC(C)(C)CC[C@]5(C(=O)Nc5cccc(C)c5)CC[C@]43C)[C@@]2(C)C[C@@H](OC(C)=O)[C@@H]1OC(C)=O (some centres undefined) | 45% | 39% | 65.9% | 40.4% | 12.7% | 50.8% | 40.3% | 40.7% | 53.4% | 45.7% | 48.3% | 21.5% | 61.3% | 85.4% | 56.2% | 27.4% | 42% | 24.7% | 49.8% | 67.7% |
| COc1ccc(C2=NN(C(C)=O)C(c3ccc(OCc4ccc(Cl)cc4)c(OC)c3)C2)cc1OC (centres undefined) | 58% | 49.9% | 81.9% | 76.2% | 41.3% | 37.1% | 28.5% | 29% | 57.9% | 41.3% | 51.3% | 31% | 48.1% | 52.9% | 47.1% | 37.8% | 63.8% | 40.2% | 54.2% | 69.6% |
| N/C(=N\c1nc2ccccc2s1)NC(=O)NCCCCCCO | 31.4% | 36.2% | 71.1% | 43.5% | 59.3% | 22% | 36% | 55% | 58.7% | 88.1% | 56.7% | 23.4% | 54% | 43.6% | 61.6% | 21.4% | 64.8% | 29.2% | 67.3% |  |
| COc1ccc2cc([C@H](C)C(=O)N/N=C/c3ccc(Br)cc3)ccc2c1 | 101% | 103% | 98.2% | 90.1% | 100% | 103% | 92% | 100% | 95.4% | 108% | 108% | 100% | 95.3% | 100% | 99.5% | 98.8% | 102% | 110% | 102% |  |
| COc1ccc(C(=O)/C=C/c2cccnc2)cc1S(N)(=O)=O | 22.3% | 77.3% | 52% | 27.5% | 19.9% | 56.5% | -67.8% (active) | 42.7% | 50.4% | 23.9% | 22% |  | 77.5% | 54.1% | 44.4% | 38.9% | 3.62% (active) | 72.1% | 66.2% | 60.5% |
